Among the data in the antibiotic and cytotoxicity screens of Wong et al. (2023) are cytotoxicity call values, retold here.

In all, about 39,000 compounds went through this assay and about 3,300 (8.5%) were called active. The list comes from a sample in which actives are over-represented; it also holds similar structures and randomly drawn compounds.

The test system of the assay is HepG2. Nature of the assay: cytotoxicity call (relative viability < 0.9). Particulars: 10 µM.
On to `O=C(CCCCCCC(=O)Nc1ccc([C@H]2O[C@@H](CSc3ccncc3)C[C@H](c3ccccc3)O2)cc1)NO`, for which the cytotoxicity call was “inactive”. The same measure for `C[C@H](CO)N1C[C@H](C)[C@@H](CN(C)C(=O)Nc2ccc3c(c2)OCO3)OCCCC[C@H](C)Oc2ccc(NC(=O)c3ccccc3)cc2C1=O`: “inactive”. The same measure for `COc1cccc(S(=O)(=O)Nc2ccc3c(c2)[C@@H]2C[C@H](CC(=O)NC4CCCCC4)O[C@@H](CO)[C@@H]2O3)c1`: “inactive”; for `C[C@H]1CCCCO[C@@H](CN(C)C(=O)Nc2cccc3ccccc23)[C@@H](C)CN([C@@H](C)CO)C(=O)c2cc(NS(=O)(=O)c3cn(C)cn3)ccc2O1`: “active”. For `C[C@H](CO)N1C[C@H](C)[C@@H](CN(C)Cc2ccc(Cl)c(Cl)c2)Oc2ccc(NC(=O)Cn3cnnn3)cc2C1=O` the value was “inactive”; for `O=S(=O)(O)NC1CCCCC1` [listing 1 of 2 here], “inactive”; for `C[C@@H]1CCCCO[C@H](CN(C)C(=O)NC2CCCCC2)[C@H](C)CN([C@H](C)CO)C(=O)c2cc(NC(=O)Nc3cccc4ccccc34)ccc2O1`, “inactive”. Consider `C[C@H]1CN([C@@H](C)CO)C(=O)Cc2cc(NS(C)(=O)=O)ccc2O[C@H]1CN(C)C`, for which the cytotoxicity call is “inactive”.

For `Cc1noc(C)c1NC(=O)N(C)C[C@@H]1Oc2ccc(NS(=O)(=O)c3c(C)noc3C)cc2C(=O)N([C@H](C)CO)C[C@@H]1C`, the cytotoxicity call is “inactive”. Turning to `COc1ccc(NC(=O)Nc2ccc3c(c2)C(=O)N([C@@H](C)CO)C[C@@H](C)[C@H](CN(C)S(=O)(=O)c2ccc(C)cc2)OCCCC[C@@H](C)O3)cc1`, the cytotoxicity call is “inactive”. For `O=C(C[C@@H]1CC[C@@H](NS(=O)(=O)c2ccccc2F)[C@@H](CO)O1)NCCCN1CCOCC1` the value was “inactive”; for `COc1ccccc1C#Cc1cnc2c(c1)C(=O)N([C@@H](C)CO)C[C@@H](C)[C@@H](CN(C)C(=O)CC1CC1)O2`, “inactive”; for `C[C@H](CO)N1C[C@H](C)[C@H](CN(C)C(=O)Nc2ccc(C(F)(F)F)cc2)OCCCC[C@H](C)Oc2ccc(NC(=O)Nc3ccc(C(F)(F)F)cc3)cc2C1=O`, “inactive”. With `C[C@@H]1CN([C@H](C)CO)C(=O)CCCn2nncc2CO[C@H]1CN(C)S(=O)(=O)c1cn(C)cn1`, the cytotoxicity call was “inactive”. For `COc1ccc(CN(C)C[C@H]2OCCCC[C@@H](C)Oc3ccc(NC(=O)Nc4ccc(F)cc4)cc3C(=O)N([C@@H](C)CO)C[C@@H]2C)cc1` the value was “active”. For `C[C@@H]1CN([C@@H](C)CO)C(=O)Cc2cc(NC(=O)Cc3ccccc3)ccc2O[C@@H]1CN(C)Cc1ccc(Cl)c(Cl)c1` the value was “active”. The same measure for `C[C@@H]1CN([C@@H](C)CO)C(=O)c2cc(NC(=O)C3CCCCC3)ccc2O[C@@H](C)CCCCO[C@@H]1CN(C)Cc1ccc2c(c1)OCO2`: “inactive”; for `Nc1ncccc1-c1nc2ccc(-c3ccccc3)nc2n1-c1ccc(C2(N)CCC2)cc1`: “active”. As to `NCc1ccc2c(c1)CCO2`, the cytotoxicity call is “inactive”. In the case of `c1ccc(-c2nc3ccccc3o2)cc1`, the cytotoxicity call was “inactive”. The same measure for `C=CC(=O)Nc1ccc([C@@H](CCc2ccc(OC)c(OC)c2)OC(=O)[C@@H]2CCCCN2C(=O)C(=O)C(C)(C)CC)cc1`: “inactive”; for `COc1ccccc1C#Cc1ccc2c(c1)O[C@H](CN(C)Cc1ccncc1)[C@@H](C)CN([C@H](C)CO)S2(=O)=O`: “inactive”; for `NC1CCN(C(=O)c2c[nH]c3ccccc23)CC1`: “inactive”. The same measure for `C[C@@H]1CCCCO[C@H](CN(C)C(=O)Nc2ccc(F)cc2)[C@@H](C)CN([C@H](C)CO)C(=O)c2cc(NC(=O)Nc3ccc(F)cc3)ccc2O1`: “inactive”. For the molecule `O=c1c(O)c(-c2ccc(O)cc2)oc2ccccc12`, the cytotoxicity call was “active”. For `CN(C)CCC=C1c2ccccc2COc2ccccc21.Cl` the value was “active”; for `C[C@@H]1CN([C@@H](C)CO)C(=O)Cc2cc(NC(=O)Cc3cn(C)c4ccccc34)ccc2O[C@H]1CN(C)Cc1ccc(-c2ccccc2)cc1`, “inactive”; for `Cc1noc(C)c1NC(=O)N(C)C[C@H]1OCCCC[C@H](C)Oc2ccc(NS(=O)(=O)c3ccccc3)cc2C(=O)N([C@@H](C)CO)C[C@H]1C`, “inactive”.

For `O=C1CN(/N=C/c2ccc([N+](=O)[O-])o2)C(=O)N1`, the cytotoxicity call was “active”. Regarding `C[C@H]1CN([C@@H](C)CO)C(=O)c2cc(NC(=O)Cn3cnnn3)ccc2O[C@H]1CN(C)S(=O)(=O)c1ccc(Cl)cc1`, the cytotoxicity call is “inactive”. Turning to `C[C@H]1CN([C@@H](C)CO)C(=O)c2cccc(NC(=O)c3ccc(-c4nccs4)cc3)c2O[C@@H]1CN(C)Cc1ccc(-c2ccccc2)cc1`, the cytotoxicity call is “inactive”.

With `C[C@@H]1CCCCO[C@H](CN(C)C(=O)Nc2ccccc2)[C@@H](C)CN([C@H](C)CO)C(=O)c2cc(NC(=O)CCC(F)(F)F)ccc2O1`, the cytotoxicity call was “inactive”. For the molecule `CC(C)NC(=O)N(C)C[C@H]1Oc2ccc(NC(=O)C3CCCCC3)cc2CC(=O)N([C@H](C)CO)C[C@@H]1C`, the cytotoxicity call is “active”.

With `C[C@@H]1CN([C@@H](C)CO)C(=O)c2cc(NS(=O)(=O)c3cccs3)ccc2O[C@@H](C)CCCCO[C@@H]1CN(C)C(=O)Nc1ccc(C(F)(F)F)cc1`, the cytotoxicity call was “inactive”. The same measure for `C[C@H]1CN([C@@H](C)CO)C(=O)c2cc(NS(=O)(=O)c3cn(C)cn3)ccc2O[C@@H]1CN(C)S(C)(=O)=O`: “inactive”; for `CN(C)CCCCNC(=O)[C@@H]1C[C@@H]2C(=O)N[C@@H](CCCC[N+](C)(C)C)C(=O)N2[C@@H]1c1ccc(O)cc1`: “inactive”; for `Cc1noc(C)c1S(=O)(=O)N(C)C[C@H]1Oc2ccc(NS(=O)(=O)c3ccc(Cl)cc3)cc2CC(=O)N([C@H](C)CO)C[C@H]1C`: “inactive”. The same measure for `C[C@@H]1CCCCO[C@@H](CN(C)C(=O)Nc2cccc3ccccc23)[C@@H](C)CN([C@H](C)CO)C(=O)c2cc(NC(=O)Nc3ccc(C(F)(F)F)cc3)ccc2O1`: “inactive”. The same measure for `CC(C)(C)[S@](=O)N1Cc2cc(C(=O)N3CCCCC3)nc(-c3cccc(-c4ccccc4F)c3)c2[C@@H]1CCO`: “inactive”; for `C[C@@H]1CCCCO[C@H](CN(C)C(=O)NC2CCCCC2)[C@H](C)CN([C@H](C)CO)C(=O)c2cc(NS(=O)(=O)c3ccc(Cl)cc3)ccc2O1`: “active”; for `C[C@@H]1CCCCO[C@H](CN(C)Cc2ccccc2)[C@H](C)CN([C@@H](C)CO)C(=O)c2cc(NC(=O)c3ccncc3)ccc2O1`: “inactive”. As to `CN1C(=O)c2cc(NC(=O)Nc3ccccc3F)ccc2OC[C@H]2O[C@@H](CC(=O)Nc3cccc(Cl)c3)CC[C@@H]21`, the cytotoxicity call is “active”. Take `O=S(=O)(O)NC1CCCCC1` [listing 2 of 2 here]: the cytotoxicity call is “active”. For `NC[C@@H]1CC(=O)N(Cc2ccccc2)C1` the value was “inactive”; for `Cc1[nH]c(=O)[nH]c(=O)c1CCC(=O)O`, “inactive”. For the molecule `CC(C)C[C@H](NC(=O)[C@H](CCc1ccccc1)NC(=O)CN1CCOCC1)C(=O)N[C@@H](Cc1ccccc1)C(=O)N[C@@H](CC(C)C)C(=O)[C@@]1(C)CO1`, the cytotoxicity call was “active”.

As to `C[C@@H]1CN([C@@H](C)CO)S(=O)(=O)c2ccc(C#CC3CCCC3)cc2O[C@H]1CN(C)Cc1cncnc1`, the cytotoxicity call was “inactive”.

Consider `C[C@H](CO)N1C[C@H](C)[C@@H](CN(C)C(=O)Nc2ccc(C(F)(F)F)cc2)Oc2ccc(NC(=O)Nc3ccc(F)cc3)cc2C1=O`, for which the cytotoxicity call was “active”. As to `C(=N\c1ccccc1)/c1ccccc1`, the cytotoxicity call is “inactive”.

As for `CO[C@H]1CCN(C(=O)CN(C)C)[C@@H]2CCO[C@@H]12`, the cytotoxicity call is “inactive”. With `C[C@H]1CCCCO[C@@H](CN(C)CC2CCCCC2)[C@@H](C)CN([C@@H](C)CO)C(=O)c2cc(NS(=O)(=O)c3ccc(F)cc3)ccc2O1`, the cytotoxicity call was “inactive”. The same measure for `Cc1noc(C)c1S(=O)(=O)N(C)C[C@@H]1Oc2ccc(NS(C)(=O)=O)cc2C(=O)N([C@@H](C)CO)C[C@@H]1C`: “inactive”. Take `C[C@@H]1CN([C@@H](C)CO)C(=O)c2cc(NS(C)(=O)=O)ccc2O[C@@H](C)CCCCO[C@H]1CN(C)CC1CC1`: the cytotoxicity call was “inactive”. The same measure for `C[C@@H]1CN([C@H](C)CO)C(=O)Cc2cc(NC(=O)C3CCCCC3)ccc2O[C@@H]1CN(C)C(=O)Nc1ccc(C(F)(F)F)cc1`: “inactive”; for `C[C@@H]1CN([C@@H](C)CO)C(=O)c2cccc(NC(=O)Nc3ccc4c(c3)OCO4)c2O[C@@H]1CN(C)C(=O)Nc1ccc(C(F)(F)F)cc1`: “inactive”. For `C[C@H](CO)N1C[C@H](C)[C@H](CN(C)CC2CCCCC2)Oc2ccc(NC(=O)Nc3cccc4ccccc34)cc2CC1=O` the value was “inactive”; for `C[C@H](CO)N1C[C@H](C)[C@H](CN(C)S(=O)(=O)c2cn(C)cn2)Oc2ncc(-c3ccccc3)cc2C1=O`, “inactive”. Regarding `C=CC[C@@H](CC(=O)N(CCO)Cc1ccccc1)C(=O)N[C@H](COC(=O)[C@@H](CC=C)Cc1ccc(F)cc1)C(C)(C)C`, the cytotoxicity call is “inactive”. For `COc1ccc(NC(=O)Nc2ccc3c(c2)C(=O)N([C@@H](C)CO)C[C@@H](C)[C@@H](CN(C)S(=O)(=O)c2ccc(F)cc2)OCCCC[C@@H](C)O3)cc1` the value was “inactive”; for `C[C@@H]1CCCCO[C@@H](CN(C)C(=O)Nc2cccc3ccccc23)[C@@H](C)CN([C@H](C)CO)C(=O)c2cc(NC(=O)c3ccncc3)ccc2O1`, “inactive”.

For `COc1ccc(NC(=O)Nc2ccc3c(c2)C(=O)N([C@@H](C)CO)C[C@@H](C)[C@@H](CN(C)Cc2ccc(-c4ccccc4)cc2)O3)cc1`, the cytotoxicity call is “active”. As for `COc1ccc(NC(=O)Nc2ccc3c(c2)C(=O)N([C@H](C)CO)C[C@H](C)[C@H](CN(C)Cc2ccccc2)OCCCC[C@@H](C)O3)cc1`, the cytotoxicity call is “inactive”. Consider `Cc1ccc(S(=O)(=O)N[C@@H](Cc2ccccc2)C(=O)NCCCn2cc(-c3cccc(/C=C/C(=O)NO)c3)nn2)cc1`, for which the cytotoxicity call was “active”. For `C[C@@H]1CN([C@@H](C)CO)S(=O)(=O)c2ccc(C#CC(C)(C)O)cc2O[C@H]1CN(C)C(=O)CN(C)C` the value was “inactive”. In the case of `C[C@H](CO)N1C[C@H](C)[C@@H](CN(C)C(=O)Nc2cccc3ccccc23)OCCCC[C@H](C)Oc2ccc(NS(=O)(=O)c3cn(C)cn3)cc2C1=O`, the cytotoxicity call was “inactive”. The same measure for `C[C@@H]1CCCCO[C@H](CN(C)S(=O)(=O)c2cn(C)cn2)[C@@H](C)CN([C@@H](C)CO)C(=O)c2cc(NC(=O)c3ccncc3)ccc2O1`: “inactive”. For the molecule `COc1ccc(CN(C)C[C@H]2Oc3c(NS(=O)(=O)c4cn(C)cn4)cccc3C(=O)N([C@H](C)CO)C[C@@H]2C)cc1`, the cytotoxicity call is “inactive”. The same measure for `Cc1ccccc1S(=O)(=O)N1C[C@H](O)COC[C@H]2O[C@@H](CC(=O)NCCc3ccccc3)CC[C@@H]21`: “inactive”; for `Nc1cc(=O)[nH]c(=O)n1Cc1ccccc1`: “inactive”; for `C[C@@H]1CN([C@@H](C)CO)C(=O)Cc2cc(NC(=O)Nc3ccc(F)cc3)ccc2O[C@H]1CN(C)Cc1ccc(Oc2ccccc2)cc1`: “active”. For `C[C@@H]1CN([C@@H](C)CO)C(=O)c2cc(NC(=O)NC3CCCCC3)ccc2O[C@@H](C)CCCCO[C@H]1CN(C)Cc1ccc(Cl)c(Cl)c1` the value was “active”.
